# Data taken from ChEMBL document CHEMBL1961873, “Compounds: GSK PKIS; Assays: Nanosyn kinase panel” (2012).
# Several values for one entry are separate records, joined by “and”; a condition that tells them apart may be missing. Identical values can stand only once.
# Assays:
# [1] = target: Tyrosine-protein kinase Fer (Homo sapiens) (UniProt P16591); conditions: at 1 µM
# [2] = target: Tyrosine-protein kinase Fes/Fps (Homo sapiens) (UniProt P07332); conditions: at 0.1 µM
# [3] = target: Tyrosine-protein kinase Fes/Fps (Homo sapiens) (UniProt P07332); conditions: at 1 µM
# [4] = target: Fibroblast growth factor receptor 1 (Homo sapiens) (UniProt P11362); conditions: at 0.1 µM
# Fibroblast growth factor receptor 1 (Homo sapiens), sequence (P11362 22-822 limits assumed): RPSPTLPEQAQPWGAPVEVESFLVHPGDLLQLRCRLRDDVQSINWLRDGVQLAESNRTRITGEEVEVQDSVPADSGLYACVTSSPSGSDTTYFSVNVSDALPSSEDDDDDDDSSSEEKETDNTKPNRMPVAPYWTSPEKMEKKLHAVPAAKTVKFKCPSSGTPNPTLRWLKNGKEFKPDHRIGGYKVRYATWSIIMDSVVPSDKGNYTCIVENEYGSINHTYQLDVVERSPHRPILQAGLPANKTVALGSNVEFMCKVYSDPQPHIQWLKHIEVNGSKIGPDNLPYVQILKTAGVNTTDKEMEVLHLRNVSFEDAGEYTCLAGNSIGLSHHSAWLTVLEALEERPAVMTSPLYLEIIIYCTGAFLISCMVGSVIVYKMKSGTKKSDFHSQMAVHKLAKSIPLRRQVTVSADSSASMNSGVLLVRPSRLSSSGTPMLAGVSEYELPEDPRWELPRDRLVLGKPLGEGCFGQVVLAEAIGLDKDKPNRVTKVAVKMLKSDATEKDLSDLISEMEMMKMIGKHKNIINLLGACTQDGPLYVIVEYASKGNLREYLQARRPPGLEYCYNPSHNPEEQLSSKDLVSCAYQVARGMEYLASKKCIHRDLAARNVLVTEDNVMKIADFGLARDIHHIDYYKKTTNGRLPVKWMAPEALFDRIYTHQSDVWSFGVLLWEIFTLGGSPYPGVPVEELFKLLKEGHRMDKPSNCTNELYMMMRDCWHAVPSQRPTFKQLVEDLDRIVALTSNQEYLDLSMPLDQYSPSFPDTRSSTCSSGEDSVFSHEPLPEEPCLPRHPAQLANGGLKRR
# [5] = target: Fibroblast growth factor receptor 1 (Homo sapiens) (UniProt P11362); conditions: at 1 µM
# [6] = target: Fibroblast growth factor receptor 2 (Homo sapiens) (UniProt P21802); conditions: at 0.1 µM
# Fibroblast growth factor receptor 2 (Homo sapiens), sequence (P21802 22-821 limits assumed): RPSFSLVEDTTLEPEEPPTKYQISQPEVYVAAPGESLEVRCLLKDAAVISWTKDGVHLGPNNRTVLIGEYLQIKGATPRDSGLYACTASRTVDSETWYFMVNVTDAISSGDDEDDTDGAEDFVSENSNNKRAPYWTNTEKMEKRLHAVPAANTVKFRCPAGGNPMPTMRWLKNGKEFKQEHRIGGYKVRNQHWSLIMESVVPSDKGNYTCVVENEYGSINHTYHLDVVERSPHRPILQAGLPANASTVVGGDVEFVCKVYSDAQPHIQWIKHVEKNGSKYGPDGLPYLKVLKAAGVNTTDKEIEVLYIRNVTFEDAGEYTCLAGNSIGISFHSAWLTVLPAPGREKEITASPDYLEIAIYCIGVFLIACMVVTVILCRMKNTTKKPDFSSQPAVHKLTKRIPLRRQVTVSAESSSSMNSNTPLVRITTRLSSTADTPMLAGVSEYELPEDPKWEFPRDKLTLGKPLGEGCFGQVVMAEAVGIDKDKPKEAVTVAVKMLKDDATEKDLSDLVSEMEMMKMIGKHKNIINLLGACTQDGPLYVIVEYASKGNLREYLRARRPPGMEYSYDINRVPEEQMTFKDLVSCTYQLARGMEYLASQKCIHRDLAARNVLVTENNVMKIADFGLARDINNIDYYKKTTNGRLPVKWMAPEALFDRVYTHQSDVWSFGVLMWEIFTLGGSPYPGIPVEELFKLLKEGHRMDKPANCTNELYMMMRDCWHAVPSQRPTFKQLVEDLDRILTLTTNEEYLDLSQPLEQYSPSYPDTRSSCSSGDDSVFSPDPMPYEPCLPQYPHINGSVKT
# [7] = target: Fibroblast growth factor receptor 2 (Homo sapiens) (UniProt P21802); conditions: at 1 µM
# [8] = target: Fibroblast growth factor receptor 3 (Homo sapiens) (UniProt P22607); conditions: at 0.1 µM
# [9] = target: Fibroblast growth factor receptor 3 (Homo sapiens) (UniProt P22607); conditions: at 1 µM
# [10] = target: Fibroblast growth factor receptor 4 (Homo sapiens) (UniProt P22455); conditions: at 0.1 µM
# Fibroblast growth factor receptor 4 (Homo sapiens), sequence (P22455 22-802 limits assumed): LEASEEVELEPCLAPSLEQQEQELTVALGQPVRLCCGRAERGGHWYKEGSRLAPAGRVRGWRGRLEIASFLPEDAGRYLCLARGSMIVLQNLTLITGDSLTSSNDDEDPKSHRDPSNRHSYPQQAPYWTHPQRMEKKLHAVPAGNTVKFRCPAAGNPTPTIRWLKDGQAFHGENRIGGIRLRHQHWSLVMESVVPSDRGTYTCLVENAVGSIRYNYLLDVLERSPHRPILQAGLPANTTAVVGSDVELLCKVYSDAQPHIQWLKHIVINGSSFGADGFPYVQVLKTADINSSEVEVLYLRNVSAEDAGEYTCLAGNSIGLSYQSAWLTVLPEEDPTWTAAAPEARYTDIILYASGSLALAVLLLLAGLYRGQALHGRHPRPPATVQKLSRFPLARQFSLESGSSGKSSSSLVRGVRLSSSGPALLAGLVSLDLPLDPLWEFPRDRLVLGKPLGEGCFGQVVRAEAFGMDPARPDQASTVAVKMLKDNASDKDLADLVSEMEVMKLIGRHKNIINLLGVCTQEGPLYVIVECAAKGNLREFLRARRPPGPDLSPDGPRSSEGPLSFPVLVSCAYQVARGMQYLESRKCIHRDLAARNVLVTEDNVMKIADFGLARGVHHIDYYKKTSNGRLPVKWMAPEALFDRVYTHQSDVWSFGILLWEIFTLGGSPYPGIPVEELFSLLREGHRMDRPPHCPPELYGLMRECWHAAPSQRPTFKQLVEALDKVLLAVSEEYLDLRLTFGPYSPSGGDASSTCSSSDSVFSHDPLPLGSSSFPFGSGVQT
# [11] = target: Fibroblast growth factor receptor 4 (Homo sapiens) (UniProt P22455); conditions: at 1 µM
# [12] = target: Tyrosine-protein kinase Fgr (Homo sapiens) (UniProt P09769); conditions: at 0.1 µM
# Tyrosine-protein kinase Fgr (Homo sapiens), sequence (P09769 2-529 limits assumed): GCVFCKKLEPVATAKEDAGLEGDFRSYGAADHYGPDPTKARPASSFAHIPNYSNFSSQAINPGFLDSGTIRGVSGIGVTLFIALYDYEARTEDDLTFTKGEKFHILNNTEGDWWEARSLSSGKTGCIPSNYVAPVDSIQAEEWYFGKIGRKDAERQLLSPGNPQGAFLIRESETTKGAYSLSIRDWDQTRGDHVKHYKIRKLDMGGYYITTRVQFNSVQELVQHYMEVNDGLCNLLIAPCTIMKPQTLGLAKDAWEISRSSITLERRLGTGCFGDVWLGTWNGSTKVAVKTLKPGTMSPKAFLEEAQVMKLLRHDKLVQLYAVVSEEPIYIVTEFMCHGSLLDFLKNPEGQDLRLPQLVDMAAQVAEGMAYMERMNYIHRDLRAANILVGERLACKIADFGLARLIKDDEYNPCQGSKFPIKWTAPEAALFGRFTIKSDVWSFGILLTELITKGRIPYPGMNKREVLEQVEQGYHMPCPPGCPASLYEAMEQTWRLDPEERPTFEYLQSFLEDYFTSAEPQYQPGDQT
# [13] = target: Tyrosine-protein kinase Fgr (Homo sapiens) (UniProt P09769); conditions: at 1 µM
# [14] = target: Vascular endothelial growth factor receptor 1 (Homo sapiens) (UniProt P17948); conditions: at 0.1 µM
# [15] = target: Vascular endothelial growth factor receptor 1 (Homo sapiens) (UniProt P17948); conditions: at 1 µM
# [16] = target: Receptor-type tyrosine-protein kinase FLT3 (Homo sapiens) (UniProt P36888); conditions: at 0.1 µM
# [17] = target: Receptor-type tyrosine-protein kinase FLT3 (Homo sapiens) (UniProt P36888); conditions: at 1 µM
# [18] = test system: T1, Receptor-type tyrosine-protein kinase FLT3 (Homo sapiens), P36888 [D835Y]; conditions: at 0.1 µM
# T1 sequence (whole entry): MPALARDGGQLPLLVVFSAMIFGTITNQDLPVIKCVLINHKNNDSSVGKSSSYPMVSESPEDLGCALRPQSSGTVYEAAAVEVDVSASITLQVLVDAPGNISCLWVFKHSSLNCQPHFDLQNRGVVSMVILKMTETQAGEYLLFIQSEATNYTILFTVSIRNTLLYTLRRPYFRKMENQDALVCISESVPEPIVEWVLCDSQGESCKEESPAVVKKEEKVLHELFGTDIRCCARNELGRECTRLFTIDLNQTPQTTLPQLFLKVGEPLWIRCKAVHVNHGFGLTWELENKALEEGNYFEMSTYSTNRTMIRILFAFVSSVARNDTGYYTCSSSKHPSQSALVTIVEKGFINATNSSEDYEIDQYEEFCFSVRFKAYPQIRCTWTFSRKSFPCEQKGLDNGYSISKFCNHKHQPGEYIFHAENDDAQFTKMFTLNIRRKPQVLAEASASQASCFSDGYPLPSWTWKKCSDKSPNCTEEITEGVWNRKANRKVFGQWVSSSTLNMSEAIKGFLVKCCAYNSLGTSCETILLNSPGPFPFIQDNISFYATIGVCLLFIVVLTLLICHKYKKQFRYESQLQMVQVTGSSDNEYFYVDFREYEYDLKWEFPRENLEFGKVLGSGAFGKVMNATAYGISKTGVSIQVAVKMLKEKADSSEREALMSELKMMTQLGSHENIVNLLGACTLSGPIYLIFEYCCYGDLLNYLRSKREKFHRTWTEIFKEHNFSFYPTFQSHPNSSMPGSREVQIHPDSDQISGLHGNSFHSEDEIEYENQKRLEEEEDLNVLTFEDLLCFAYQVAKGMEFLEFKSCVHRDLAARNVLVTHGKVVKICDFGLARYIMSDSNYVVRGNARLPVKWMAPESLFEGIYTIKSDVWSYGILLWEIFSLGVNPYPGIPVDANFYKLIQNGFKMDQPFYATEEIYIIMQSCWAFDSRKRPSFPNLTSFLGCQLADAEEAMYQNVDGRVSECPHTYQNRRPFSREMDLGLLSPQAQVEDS
# [19] = target: Non-receptor tyrosine-protein kinase TYK2 (Homo sapiens) (UniProt P29597); conditions: at 1 µM;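 note: values are mean percent inhibition of TYK2 kinase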
# Non-receptor tyrosine-protein kinase TYK2 (Homo sapiens), sequence (P29597 whole entry): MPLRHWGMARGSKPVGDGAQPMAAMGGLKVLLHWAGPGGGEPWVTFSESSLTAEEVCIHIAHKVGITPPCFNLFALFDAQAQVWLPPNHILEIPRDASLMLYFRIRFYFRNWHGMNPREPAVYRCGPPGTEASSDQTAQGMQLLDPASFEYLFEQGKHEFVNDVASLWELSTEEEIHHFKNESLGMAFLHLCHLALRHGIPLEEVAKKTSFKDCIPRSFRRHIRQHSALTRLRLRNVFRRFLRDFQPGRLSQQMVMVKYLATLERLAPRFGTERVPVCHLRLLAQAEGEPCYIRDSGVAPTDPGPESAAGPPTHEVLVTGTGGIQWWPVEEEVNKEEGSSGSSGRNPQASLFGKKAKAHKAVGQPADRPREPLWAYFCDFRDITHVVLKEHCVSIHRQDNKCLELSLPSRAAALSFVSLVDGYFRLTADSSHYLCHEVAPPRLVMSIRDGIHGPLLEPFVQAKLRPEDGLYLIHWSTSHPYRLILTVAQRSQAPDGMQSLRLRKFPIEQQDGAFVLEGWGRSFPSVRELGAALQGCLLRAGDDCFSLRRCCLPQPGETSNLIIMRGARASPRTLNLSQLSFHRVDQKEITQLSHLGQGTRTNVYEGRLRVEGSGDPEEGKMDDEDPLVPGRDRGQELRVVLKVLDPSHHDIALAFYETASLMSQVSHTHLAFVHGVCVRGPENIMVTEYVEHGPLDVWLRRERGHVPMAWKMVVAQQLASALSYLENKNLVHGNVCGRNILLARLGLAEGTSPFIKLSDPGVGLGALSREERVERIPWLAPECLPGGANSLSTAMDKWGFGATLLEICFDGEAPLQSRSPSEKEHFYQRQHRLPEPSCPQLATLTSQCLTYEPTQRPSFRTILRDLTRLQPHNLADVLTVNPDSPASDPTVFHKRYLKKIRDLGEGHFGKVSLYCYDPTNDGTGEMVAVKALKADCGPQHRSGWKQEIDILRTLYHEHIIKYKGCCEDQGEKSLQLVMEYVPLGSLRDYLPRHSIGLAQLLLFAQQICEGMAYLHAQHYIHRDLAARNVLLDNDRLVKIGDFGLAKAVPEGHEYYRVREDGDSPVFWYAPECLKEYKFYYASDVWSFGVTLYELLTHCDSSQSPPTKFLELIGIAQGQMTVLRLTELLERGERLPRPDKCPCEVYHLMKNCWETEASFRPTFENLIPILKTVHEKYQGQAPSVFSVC
# [20] = target: T2, Tyrosine-protein kinase receptor TYRO3 (Homo sapiens) (UniProt Q06418); conditions: at 0.1 µM;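 note: reported percentages are averaged inhibition values of TYRO3 kinase activity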
# T2 sequence (whole entry): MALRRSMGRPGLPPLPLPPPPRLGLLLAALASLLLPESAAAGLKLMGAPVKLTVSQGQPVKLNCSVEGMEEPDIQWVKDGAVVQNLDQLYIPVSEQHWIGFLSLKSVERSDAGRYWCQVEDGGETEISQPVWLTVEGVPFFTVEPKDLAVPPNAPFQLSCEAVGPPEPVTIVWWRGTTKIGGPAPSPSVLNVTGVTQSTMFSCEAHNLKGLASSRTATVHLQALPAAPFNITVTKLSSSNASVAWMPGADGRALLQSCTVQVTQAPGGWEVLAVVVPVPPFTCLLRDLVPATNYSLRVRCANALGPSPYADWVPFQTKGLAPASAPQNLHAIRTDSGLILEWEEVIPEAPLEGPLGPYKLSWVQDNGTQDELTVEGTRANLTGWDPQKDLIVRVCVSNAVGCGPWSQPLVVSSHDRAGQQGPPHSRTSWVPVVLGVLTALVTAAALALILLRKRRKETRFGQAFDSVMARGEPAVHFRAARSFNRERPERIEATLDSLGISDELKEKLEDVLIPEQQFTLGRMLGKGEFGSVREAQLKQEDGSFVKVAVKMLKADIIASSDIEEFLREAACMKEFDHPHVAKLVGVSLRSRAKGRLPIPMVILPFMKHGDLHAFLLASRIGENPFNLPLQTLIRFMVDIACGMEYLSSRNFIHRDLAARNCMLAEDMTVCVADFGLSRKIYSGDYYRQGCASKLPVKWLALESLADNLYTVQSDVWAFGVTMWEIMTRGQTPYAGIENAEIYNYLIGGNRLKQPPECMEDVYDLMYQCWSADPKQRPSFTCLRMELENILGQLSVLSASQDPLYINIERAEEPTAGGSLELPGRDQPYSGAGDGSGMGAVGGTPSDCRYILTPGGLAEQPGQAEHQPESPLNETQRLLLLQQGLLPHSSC
# Tyrosine-protein kinase Fes/Fps (Homo sapiens), sequence (P07332 whole entry): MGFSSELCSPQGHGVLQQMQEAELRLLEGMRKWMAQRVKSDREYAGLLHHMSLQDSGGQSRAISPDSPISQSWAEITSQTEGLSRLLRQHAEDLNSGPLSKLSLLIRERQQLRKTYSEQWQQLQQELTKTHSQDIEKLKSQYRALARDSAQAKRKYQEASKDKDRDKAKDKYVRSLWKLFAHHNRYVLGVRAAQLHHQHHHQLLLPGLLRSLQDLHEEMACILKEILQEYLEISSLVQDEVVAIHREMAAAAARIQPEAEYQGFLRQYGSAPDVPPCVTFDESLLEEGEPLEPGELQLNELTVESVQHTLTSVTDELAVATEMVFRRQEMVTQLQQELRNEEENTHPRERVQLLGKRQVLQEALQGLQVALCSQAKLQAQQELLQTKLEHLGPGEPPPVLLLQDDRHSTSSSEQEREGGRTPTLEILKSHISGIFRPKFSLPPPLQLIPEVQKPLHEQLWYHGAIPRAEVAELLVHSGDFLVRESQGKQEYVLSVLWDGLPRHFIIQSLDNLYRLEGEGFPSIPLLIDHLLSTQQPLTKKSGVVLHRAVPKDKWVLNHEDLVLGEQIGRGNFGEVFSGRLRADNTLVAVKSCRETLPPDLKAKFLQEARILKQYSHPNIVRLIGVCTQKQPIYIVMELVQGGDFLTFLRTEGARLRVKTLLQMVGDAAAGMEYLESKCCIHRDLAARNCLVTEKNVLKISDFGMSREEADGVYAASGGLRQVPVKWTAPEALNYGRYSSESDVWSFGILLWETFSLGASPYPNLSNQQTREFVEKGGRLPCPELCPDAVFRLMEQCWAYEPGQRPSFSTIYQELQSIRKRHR
Compound,inhibition [1],inhibition [2],inhibition [3],inhibition [4],inhibition [5],inhibition [6],inhibition [7],inhibition [8],inhibition [9],inhibition [10],inhibition [11],inhibition [12],inhibition [13],inhibition [14],inhibition [15],inhibition [16],inhibition [17],inhibition [18],inhibition [19],inhibition [20]
COc1ccc(Nc2ncc(-c3ccccc3)o2)cc1OC,4.34%,0.6%,3.66%,-3.4%,5.44%,1.29%,19.4%,2.32%,13.2%,0.41%,1.3%,3.96%,31.4%,6.85%,23.6%,76.6%,89.4%,15.2%,5.03%,0.14%
CS(=O)(=O)CCNCc1ccoc1-c1ccc2ncnc(Nc3ccc(OCc4ccccc4)cc3)c2c1,1.52%,1.6%,0.27%,-2.87%,2.44%,-0.37%,2.62%,2.09%,3.53%,0.96%,1.85%,2.61%,12.6%,2.35%,-0.36%,1.82%,6.53%,-4.02%,0.15%,0.96%
COC(=O)Nc1nc2ccc(Oc3ccc(NC(=O)Nc4cc(C(F)(F)F)ccc4F)cc3)cc2s1,6.3%,0.15%,0.99%,4.86%,16.9%,2.26%,29.7%,5.73%,11.5%,0.42%,3.25%,1.85%,9.94%,36%,78.1%,11.2%,47.1%,-0.17%,1.02%,6.26%
c1cnn2ncc(-c3ccnc(NCCCN4CCOCC4)n3)c2c1,1.85%,2.2%,5.72%,1.29%,2.22%,1%,3.87%,3.61%,1.83%,-0.18%,2.53%,2.2%,0.54%,1.65%,0.94%,0.76%,1.48%,0.21%,-3.09%,3.23%
COc1c(C(N)=O)cc(-c2ccc(Cl)cc2)cc1-c1ccc(S(N)(=O)=O)cc1,5.66%,3.78%,5.26%,7.12%,7.58%,5.92%,5.85%,5.11%,6.87%,4.18%,2.25%,0.21%,2.86%,-0.38%,2.07%,1.63%,3.25%,-1.44%,-6.53%,2.09%
NS(=O)(=O)c1ccc(N/N=C2\C(=O)Nc3ccc(C(=O)NCc4ccncc4)cc32)cc1,5.14%,2.4%,1.67%,3.12%,5.51%,1.27%,11.9%,4.61%,8.12%,-2.09%,2.18%,4.24%,12.5%,2.5%,10.3%,2.9%,11.4%,3.79%,0.98%,2.32%
Nc1ncnc2occ(-c3ccc(NC(=O)Nc4cc(C(F)(F)F)ccc4F)cc3)c12,29.4% and 17.7%,1.99% and -1.17%,3.25% and -0.8%,3.81% and 0.38%,29.8% and 19.3%,14.1% and 7.78%,52.2% and 43.8%,6.93% and 1.4%,34.3% and 17.9%,2.49% and 0.65%,16.7% and 10%,3.04% and 0.42%,24.4% and 11.4%,37.5% and 26.9%,84.5% and 74.3%,65.9% and 59.9%,89.1% and 89.5%,18% and 5.3%,-7.38% and 0.28%,5.11% and -0.01%
CS(=O)(=O)Nc1ccc(-c2cc(-c3ccccc3)cc(C(N)=O)c2N)cc1,1.1%,1.07%,1.64%,0.45%,3.2%,1.73%,4.95%,-0.12%,8.3%,0.07%,1.17%,-1.31%,1.01%,1.22%,1.42%,6%,4.94%,-2.16%,-2.96%,0.01%
Cc1ccc(-c2cc3c(NC(=O)C4CC4)ncnc3o2)cc1,6.82%,4.78%,7.73%,7.46%,5.81%,6.04%,10.7%,5.42%,5.53%,1.15%,1.04%,2.06%,13.3%,2.75%,3.26%,2.89%,3.69%,0.76%,-1.62%,9.35%
CCS(=O)(=O)c1ccc(OC)c(Nc2ncc(-c3cccc(C(C)=O)c3)o2)c1,3.06%,1.69%,2.72%,4.89%,12.9%,17.2%,52.6%,20%,60%,1.41%,3.95%,13.2%,44.4%,3.88%,17.2%,19.1%,69.8%,55.7%,-1.19%,5.67%
CS(=O)(=O)CCNCc1ccc(-c2ccc3ncnc(Nc4ccc(OCc5cccc(C(F)(F)F)c5)cc4)c3c2)o1,0.74%,3.52%,4.12%,6.33%,10.8%,6.07%,14.2%,9.13%,10.7%,4.16%,1.52%,0.16%,3.55%,1.21%,2.94%,10.4%,28.9%,0.04%,-4.13%,0.61%
NS(=O)(=O)c1cccc(N/C=C2\C(=O)Nc3ccccc32)c1,6.18%,3.03%,3.46%,5.1%,8.92%,7.77%,26.9%,8.3%,21%,-4.72%,3.92%,5.5%,13.8%,7.92%,15.2%,5.75%,36.4%,1.52%,-1.95%,3.33%
CS(=O)(=O)CCNCc1ccc(-c2ccc3ncnc(Nc4ccc(OCc5ccccc5)cc4)c3c2)o1,0.38%,3.93%,3.54%,6.5%,3.85%,3.26%,4.3%,4.56%,3.89%,1.63%,0.38%,5.33%,20.1%,2.38%,2.68%,2.34%,6.62%,-1.19%,-2.79%,3.45%
Cc1nnc(-c2cccc(-c3ccc(C(=O)NCC4CC4)cc3)c2)o1,3.05%,4.04%,4.25%,2.64%,0.61%,4.95%,5.08%,6.23%,6.22%,-0.29%,0.59%,5.74%,2.02%,3.18%,1.49%,1.38%,4.66%,-2.89%,-4.07%,4.15%
CC1=C(C(=O)Nc2ccc3[nH]ncc3c2)C(c2ccc(F)cc2)N=C(c2ccc(C(F)(F)F)nc2)N1 (stereo not given),2.23%,1.4%,2.21%,6.73%,7.75%,4.37%,9.66%,4.88%,7.89%,0.81%,4.41%,1.36%,7.33%,2.08%,3.96%,-0.83%,4.45%,-1.1%,-2.96%,2.47%
N#Cc1ccc2c(-c3ccnc(NC4CC4)n3)c(-c3ccc(F)cc3)nn2c1,-0.62%,1.05%,1.43%,-2.46%,1.96%,1.16%,2.21%,1.76%,1.06%,1.18%,-0.59%,1.68%,1.53%,1.23%,3.07%,0.32%,-2.7%,-5.78%,-2.44%,-1.24%
